Test systems include BT-549 breast; MDA-MB-435 melanoma; SW-620 colon; MCF7 breast; HCT-116 colon; HCC-2998 colon; KM12 colon.
Assay in all cases: NCI-60 one-dose screen, 48 h (100 = growth as untreated, 0 = no growth, -100 = all killed)
What all share (conditions): 10 µM

About 83,000 compounds went through this panel and 20% of them were active in at least one assay; those are over-represented in the sample as a whole.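 A percent growth of 40 corresponds to 60% growth inhibition; 0 means no net growth; -100 means all cells died. Active threshold: below 10.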 Values without a mark were called inactive. Calls of active or inactive are those of the source.

In PubChem BioAssay (NCI) one finds growth data, which are given here for 18 molecules.

With `CCCCCCCNc1nc(C=O)ncc1-c1ccc(C(F)(F)F)cc1`, the growth was 99.7% in the test on BT-549 breast; 100% with MDA-MB-435 melanoma; 98% with SW-620 colon; 83.5% in the test with MCF7 breast; 98.3% in the test with HCT-116 colon; 104% in the test with HCC-2998 colon. Moreover, the growth with KM12 colon was 91.2%.

For the molecule `Cc1cc(=O)n2nnc3c4ccccc4ccc3n12`, the growth was 72.8% in the test with BT-549 breast; 104% in the test on MDA-MB-435 melanoma; -62% (active) in the test on SW-620 colon; 45% in the test with MCF7 breast; 8.71% (active) with HCT-116 colon; 105% with HCC-2998 colon. The growth with KM12 colon was 91.2%.

`CN(C)C=Nc1cc(Cl)ccc1Cl`: the growth was 112% in the test on BT-549 breast; 97.9% in the test with MDA-MB-435 melanoma; 103% in the test with SW-620 colon; 101% with MCF7 breast; 104% in the test on HCT-116 colon; 108% in the test on HCC-2998 colon. Also, the growth in the test with KM12 colon is 110%.

As for `O=C1N=NC2=C1c1c3ccccc3c(O)n1CC2`, the growth in the test on BT-549 breast is 110%; with MDA-MB-435 melanoma, 99.8%; in the test with SW-620 colon, 106%; with MCF7 breast, 94.2%; with HCT-116 colon, 93.9%; in the test on HCC-2998 colon, 101%. Also, the growth with KM12 colon was 109%.

With `CCCCCCCCCCCCCCCCCC(=O)OCCCCCCC`, the growth with BT-549 breast was 110%; with MDA-MB-435 melanoma, 94.6%; in the test with SW-620 colon, 97.5%; with MCF7 breast, 107%; with HCT-116 colon, 118%; in the test with HCC-2998 colon, 102%. Also, the growth in the test on KM12 colon is 97.6%.

In the case of `COc1ccc(Nc2ccnc(NCCNc3ccnc4cc(Cl)ccc34)n2)cc1`, the growth in the test on BT-549 breast is 61%; with MDA-MB-435 melanoma, -39.1% (active); with SW-620 colon, 36.4%; with MCF7 breast it was 14.3%; in the test with HCT-116 colon, 3.11% (active); in the test on HCC-2998 colon, 41.1%. Further, the growth in the test with KM12 colon is 62.2%.

As to `Nc1ncn(C2OC(CO)C(O)C2O)c(=O)n1` (stereo unspecified), the growth with BT-549 breast was -9.44% (active); in the test with MDA-MB-435 melanoma it was 3.05% (active); with SW-620 colon it was 29.3%; in the test with MCF7 breast it was 11.5%; with HCT-116 colon, -32% (active); with HCC-2998 colon, -1.48% (active). Besides, the growth in the test on KM12 colon was -15.8% (active).

Take `O=C(/C=C/c1cc2ccccc2[nH]c1=O)c1ccc2c(c1)OCO2`: the growth in the test with BT-549 breast was 84.2%; in the test with MDA-MB-435 melanoma it was 95.7%; in the test on SW-620 colon, 99.6%; in the test on MCF7 breast, 80.6%; with HCT-116 colon, 81.6%; with HCC-2998 colon, 105%. The growth with KM12 colon was 92.3%.

On to `CCN1CCC2(CC1)OC(c1ccccc1)C(c1ccccc1)O2` (stereo unspecified), for which the growth in the test on BT-549 breast is 110%; in the test with MDA-MB-435 melanoma it was 114%; in the test with SW-620 colon, 102%; in the test with MCF7 breast it was 99.6%; with HCT-116 colon, 95.1%; with HCC-2998 colon, 113%. Also, in the test on KM12 colon, the growth is 115%.

For `CCN(CC)CCSCCN(CC)CC`, the growth in the test on BT-549 breast is 105%; in the test on MDA-MB-435 melanoma, 101%; in the test with SW-620 colon it was 99.2%; with MCF7 breast, 99.1%; in the test with HCT-116 colon it was 107%; in the test with HCC-2998 colon, 119%. Further, the growth with KM12 colon is 107%.

For `CC1(C)OC2=C(CC1Br)C(=O)C(=O)c1ccccc12` (stereo unspecified), the growth in the test with BT-549 breast is -99.2% (active); in the test with MDA-MB-435 melanoma, -87.4% (active); in the test with SW-620 colon it was -81.5% (active); with MCF7 breast, -66.3% (active); in the test on HCT-116 colon, -57% (active); in the test with HCC-2998 colon, -19.7% (active). For the same molecule, the growth in the test with KM12 colon was -93% (active).

On to `CCN1CCN(c2nc3ccccc3c3c(=O)c4ccccc4sc23)CC1`, for which the growth with BT-549 breast was 69%; in the test with MDA-MB-435 melanoma, 47.9%; in the test with SW-620 colon, 24%; with MCF7 breast, 28.3%; in the test with HCT-116 colon, 27.5%; with HCC-2998 colon, 57.2%. Further, the growth in the test on KM12 colon was 36.1%.

As for `NC1=NC(=O)C(c2ccccc2)(c2ccccc2)S1`, the growth in the test with BT-549 breast was 118%; in the test with MDA-MB-435 melanoma, 121%; in the test with SW-620 colon it was 108%; in the test with MCF7 breast, 105%; with HCT-116 colon, 106%; with HCC-2998 colon it was 108%. The growth with KM12 colon is 107%.

Regarding `COc1cc(-c2cc(C(=O)N3CCN(C(=O)c4ccccc4NCc4cccs4)CC3)nc3cc(-c4ccccc4)nn23)cc(OC)c1OC`, the growth with BT-549 breast was 83.8%; in the test on MDA-MB-435 melanoma, 6.28% (active); with SW-620 colon, 51%; in the test with MCF7 breast, 23.6%; in the test on HCT-116 colon, 55.9%; in the test with HCC-2998 colon, 101%. The growth in the test with KM12 colon is 27.5%.

As to `O=C(Nc1cccc(-n2cc(-c3ccncc3)c(-c3ccc(O)c(Cl)c3)n2)c1)c1cccc(C(F)(F)F)c1`, the growth was 43.9% in the test with BT-549 breast; 33.7% with MDA-MB-435 melanoma; 26.1% in the test with SW-620 colon; 13.9% with MCF7 breast; 21.7% in the test with HCT-116 colon; 25.7% in the test on HCC-2998 colon. Besides, the growth with KM12 colon is 20.2%.

Regarding `CCCN(CCC)CCC(O)c1cc2c(c3ccccc13)CCCC2` (stereo unspecified), the growth in the test with BT-549 breast is 92.5%; in the test with MDA-MB-435 melanoma, 97.7%; with SW-620 colon it was 94.1%; with MCF7 breast, 82.4%; with HCT-116 colon, 70.3%; with HCC-2998 colon, 87.6%. The growth with KM12 colon is 101%.

Take `COc1cc(-c2cc(/C=C/C(=O)c3ccc(Cl)c(Cl)c3)[nH]n2)cc(OC)c1OC`: the growth is 71% with BT-549 breast; 43% with MDA-MB-435 melanoma; 60.7% in the test on SW-620 colon; 19.3% with MCF7 breast; 36% in the test with HCT-116 colon; 107% in the test with HCC-2998 colon. In the test on KM12 colon, the growth is 26.2%.

For the molecule `COc1ccc(-c2nn(-c3cccc(NC(=O)Nc4ccc(Cl)c(C(F)(F)F)c4)c3)cc2-c2ccncc2)cc1Cl`, the growth in the test on BT-549 breast was 11.2%; in the test with MDA-MB-435 melanoma it was -24.3% (active); in the test on SW-620 colon it was 17.7%; in the test on MCF7 breast, 1.57% (active); in the test with HCT-116 colon it was 8.61% (active); with HCC-2998 colon it was 37.7%. Also, the growth in the test with KM12 colon is 4% (active).
